Measurements as given in PubChem BioAssay AID485297 (National Center for Advancing Translational Sciences (NCATS), 2010).
The whole screen tested about 320,000 compounds, of which about 9,100 (2.8%) were called active. Entries that show only a call come without a potency. About 3% were inconclusive and are not listed. The sample as a whole holds a higher share of actives than the screen did. A number with no mark means an inactive call. The call rests on the fitted dose curve; in most records, active means well fitted activation curve with a large enough effect; inconclusive means small, poorly fitted or top-dose-only effect; inactive means no such curve, though single readings can be large or run the other way.

Assay: qHTS Assay for Rab9 Promoter Activators; further: nearly all actives have a fitted effect of over 60% in size
Conditions: Huh7 Rab9 promoter-luciferase reporter, luminescence, 24 h; series mostly up to 9.22 µM
How it was run: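 Steps: seed 1500 Huh7 Rab9-luc cells per well, rest 2 h at 37 °C; add compound in DMSO; incubate 24 h; add luciferase reagent, 10 min ambient; read luminescence.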
Potency means the concentration at half of the fitted maximal effect.

Row | Compound | activation, negative = inhibition | Potency
1 | O=C(CCc1ccccc1)NNc1ccc(F)cc1 |  | inactive
2 | CCc1ccccc1S(=O)(=O)Cc1ccc(C(=O)NCCc2ccccc2)o1 |  | inactive
3 | CN(C)/C=C/C(=O)c1ccccc1F |  | inactive
4 | Cc1ccnc(Nc2nc3ccccc3s2)n1 |  | 1410 nM (active)
5 | O=C(CN1CCCCCC1)Nc1ccc(Br)cc1[N+](=O)[O-] |  | inactive
6 | CC(NC(=O)CN(C)S(=O)(=O)c1ccc(F)cc1)C1CC2CCC1C2 (configuration not stated) |  | inactive
7 | COc1cc(/C=C2\SC(=O)NC2=O)ccc1OCc1ccc(Cl)nc1 | -1.24% [at 1.84 µM] | 
8 | CC(Oc1ccc(F)cc1F)C(=O)/C=C/N(C)C (configuration not stated) |  | inactive
9 | CC/C(Cc1ccccc1)=N/NC(=O)CCn1nnc2ccccc21 |  | inactive
10 | Cc1nc(N2CCCCC2)sc1C=O |  | inactive
11 | CC(=O)c1cc(C#N)c(N2CC(C)OC(C)C2)nc1C (configuration not stated) |  | inactive
12 | COc1ccc2[nH]cc(CCN3C(=O)c4ccc(C(=O)O)cc4C3=O)c2c1 |  | 1000 nM (active)
13 | O=C(CN(c1cc(C(F)(F)F)ccc1Cl)S(=O)(=O)c1ccccc1)NCc1cccnc1 |  | inactive
14 | Cc1ccc(OS(=O)Nc2cccc3nccnc23)cc1 (configuration not stated) |  | inactive
15 | O=S(=O)(NCCCN1CCOCC1)c1ccc(F)c(Cl)c1 |  | inactive
16 | CCOC(=O)N1CCN(C(=O)COC(=O)c2cccc(S(C)(=O)=O)c2)CC1 |  | inactive
17 | Cc1ccc2oc(=O)c3cnn(CC(=O)N(Cc4ccco4)C4CCCCC4)c3c2c1 |  | inactive
18 | COc1ccc(NC(=O)C2COc3ccccc3O2)cc1 (configuration not stated) |  | 3160 nM (active)
19 | COc1ccc2[nH]c(C(=O)Nc3ccccc3Cl)cc2c1 |  | inactive
20 | NS(=O)(=O)c1ccc(CCNC(=O)COC(=O)COc2cccc(C(F)(F)F)c2)cc1 |  | inactive
21 | Cc1cccc(C)c1NC(=O)COC(=O)c1c(C)nn(-c2ccccc2)c1C |  | inactive
22 | CN1CCN(S(=O)(=O)c2cccc(C(=O)Nc3sccc3C#N)c2)CC1 |  | inactive
23 | CCC(C)N1C(=O)S/C(=C/c2ccc(Sc3nc4ccccc4[nH]3)o2)C1=O (configuration not stated) |  | inactive

Row | Compound | activation, negative = inhibition | Potency
24 | COc1ccc(C(=O)Nc2ccccc2C(=O)NCc2ccco2)cc1 |  | inactive
25 | Cc1nc(SCC(=O)NC2CCCCC2C)c(C#N)c(C)c1C (configuration not stated) |  | inactive
26 | COc1ccc(-c2csc3nc(-c4ccccc4F)oc(=O)c23)cc1OC |  | inactive
27 | c1ccc(-c2noc(-c3cccs3)n2)nc1 |  | 355 nM (active)
28 | Cc1nnc(NC(=O)c2ccc3nccnc3c2)s1 |  | inactive
29 | CC1CCc2sc(C(=O)NCC(c3ccco3)N3CCCCC3)cc2C1 (configuration not stated) |  | inactive
30 | Cc1c(C(=O)Nc2cccc(-c3nnc4n3CCCCC4)c2)oc2ccccc12 |  | inactive
31 | COc1ccc(S(=O)(=O)N2CCN(C(C)C(=O)Nc3ccc(C(C)C)cc3)CC2)cc1 (configuration not stated) |  | inactive
32 | Cc1ccc(-n2c(C)cc(/C=C(\C#N)C(=O)NCC3CCCO3)c2C)cc1 (configuration not stated) |  | 3980 nM (active)
33 | CC(C)c1ccc(S(=O)(=O)N2CCN(C(C)C(=O)NC3CCCC3)CC2)cc1 (configuration not stated) |  | inactive
34 | CSCC[C@H](NC(=O)OC(C)(C)C)C(=O)N/N=C/c1cc2ccc(C)cc2nc1Cl |  | inactive
35 | CN(CCOc1ccccc1)C(=O)c1cc(COc2c(F)cccc2F)on1 |  | inactive
36 | O=C(Cc1cccs1)Nc1nnc(C2CC2)s1 |  | inactive
37 | COc1cccc(C(=O)Nc2ccc(N3CCN(C(=O)c4ccco4)CC3)cc2)c1 |  | inactive
38 | CCCc1cc(-c2nc(-c3ccc(C)cc3)cs2)ccn1 |  | inactive
39 | Cc1cnc(NC(=O)c2ccccn2)s1 |  | 282 nM (active)
40 | O=C(N/N=C/C=C/c1ccco1)c1cccs1 |  | 4470 nM (active)
41 | Cc1ccc(S(=O)(=O)N2CCN(C(=O)N3CCOCC3)CC2)c(C)c1 |  | inactive
42 | O=C(O)c1ccccc1C(=O)Nc1nc(-c2ccccc2)cs1 |  | inactive
43 | Cc1cc(C)c(C#N)c(SCC(=O)N(CC(C)C)C2CCS(=O)(=O)C2)n1 (configuration not stated) |  | inactive
44 | CC1CCCC(C)N1C(=O)COC(=O)COc1ccccc1C#N (configuration not stated) |  | inactive
45 | COc1ccc(-n2c(-c3ccc(OC)c(OC)c3)n[nH]c2=S)cc1 |  | inactive
46 | CCCCNC(=O)C(=O)c1ccccc1NC(C)=O |  | inactive

Row | Compound | activation, negative = inhibition | Potency
47 | Cc1ccc(CNC(=O)CC(NC(=O)c2ccccc2)c2ccccc2)cc1 (configuration not stated) |  | inactive
48 | CC(C)c1ccc(Nc2nnc(SCC(=O)c3nnc(-c4ccccc4)o3)s2)cc1 |  | 4470 nM (active)
49 | CCOc1ccc2nc(C(=O)N3CCCC(C)C3)sc2c1 (configuration not stated) |  | 1780 nM (active)
50 | COc1ccc(/C(O)=C2/C(=O)C(=O)N(c3nc(C)c(C)s3)C2c2ccco2)cc1 (configuration not stated) |  | inactive
51 | C=CCN(CC=C)C(=O)CN1C(=O)c2ccccc2C1=O |  | inactive
52 | O=S(=O)(NC1CC1)c1ccc(Cl)cc1 |  | inactive
53 | CC(C)(C)OC(=O)NCCCCCNC(=O)c1nc[nH]c1C(=O)NCc1ccccc1 |  | inactive
54 | Cc1cc(C)nc(N/N=C/c2c(C)oc3ccccc23)n1 |  | inactive
55 | CCOc1ccc(S(=O)(=O)N2CCCCC2)cc1NC(=O)CN1CCCC1c1cccs1 (configuration not stated) |  | inactive
56 | NC(=O)CSc1nnc(NC(=O)c2ccc3ccccc3c2)s1 |  | 2820 nM (active)
57 | N#Cc1ccc(CSc2nnc3ccccn23)cc1 |  | inactive
58 | C=CC(=O)OCCOCCOCCOCCOC(=O)C=C |  | inactive
59 | CC(=O)N1CCOc2ccc(S(=O)(=O)N3CCC(C(=O)Nc4ccccc4F)CC3)cc21 |  | inactive
60 | COc1ccc(/C=N/Nc2nc3ccccc3o2)cc1OC |  | 1000 nM (active)
61 | Cc1ccc(-c2nc(C#N)c(NCCCn3ccnc3)o2)cc1 |  | 3980 nM (active)
62 | c1ccc(-n2nc3ccccc3n2)cc1 |  | inactive
63 | COc1ccc(CCNC(=O)COC(=O)c2cc(=O)c3ccccc3o2)cc1 |  | inactive
64 | CCn1c(SCC(=O)Nc2ccc3c(c2)OCCO3)nnc1C(C)C |  | inactive
65 | Cc1ccc(-n2c(C)cc(C(=O)CN3C(=O)C(=O)N(C4CCCC4)C3=O)c2C)cc1 |  | inactive
66 | Cc1ccc(C(=O)OCc2nc(N)nc(Nc3ccccc3C)n2)cc1 |  | inactive
67 | c1ccc(CCc2nc(-c3ccncc3)no2)cc1 |  | inactive
